# From PubChem BioAssay
# FUS yeast rescue = FUS proteinopathy suppression in yeast | S. cerevisiae FUS-expressing, growth rescue, OD600, 24 h | Potency, µM (doses to about 76.6 µM), usual class: activators | 0.24% of 390,000 active | AID 1347120; further: nearly all actives have a fitted effect of over 55% in size
#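 Toxicity suppression screen in FUS-yeast. Cells induced with 2% galactose, starting OD 0.005, treated 24hr at 30C with compounds at multiple final concentrations; growth by OD600.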
# Abeta rescue = restores growth of yeast expressing A-beta42 peptide. yeast expressing A-beta42, growth rescue, OD600, 48 h; response scale: 0% DMSO, 100% iron-clioquinol control. Potency, µM (doses to about 46.1 µM), actives largely listed as activators. 0.063% of 410,000 active; further: nearly all actives have a fitted effect of over 55% in size
#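 Yeast growth medium received pinned compounds, then yeast cells expressing toxic A-beta were added; plates incubated at 30 C for 48 hr. Growth read as absorbance at 600 nm, normalized to DMSO and equimolar FeCl3 plus clioquinol controls.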
# Mito fusion yeast = inhibitors of mitochondrial division or activators of mitochondrial fusion; Potency, µM (titrated, usually from 46.1 µM), usual class: activators; S. cerevisiae fusion-defective mutant growth rescue, CellTiterGlo 48 h; 0.23% of 320,000 active; further: nearly all actives have a fitted effect of over 45% in size
#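 Read-out: ATP-based luminescence (CellTiterGlo, 10 min ambient) reporting growth of fusion-defective ts yeast after 48 hours at 37C on glycerol/ethanol YPEG medium in the presence of compound.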
# TDP43 rescue = TDP-43 toxicity inhibition in yeast. Potency, µM (highest dose often 46.1 µM), most hits filed as activators. TDP-43 expressing yeast growth rescue, BacTiter-Glo, 24 h. AID 652104. 1.8% of 410,000 active; further: nearly all actives have a fitted effect of over 50% in size
#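 Luminescence from BacTiter-Glo reports growth of TDP-43-expressing yeast after 24 hr at 30 deg C with compound. Cells were raffinose-pregrown to mid-log, then seeded in galactose medium at OD600=0.02.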
# aSyn yeast inh = rescues yeast growth from alpha-synuclein toxicity | Yeast expressing alpha-synuclein, growth rescue, BacTiter-Glo, 24 h | Potency, µM (highest dose often 46.1 µM), hits mostly activators | 0.14% of 370,000 active | AID 652106; further: nearly all actives have a fitted effect of over 65% in size
#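 Screening used galactose-induced yeast with toxic alpha-synuclein levels, exposed to compound for 24 hr at 30 deg C. Cell growth, read with BacTiter-Glo luminescence, gave the measured signal.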
# Hits are given with their value; - = inactive; ? = inconclusive; . = no result given; ! = not active in a repeat; [ ] = dose if it differs, or a comment. This is a sample that favours compounds with a hit; in the whole collection about 2.2% have one here. The call rests on the fitted dose curve; in most records, active means well fitted curve in the direction sought with a large enough effect; inconclusive means small, poorly fitted or top-dose-only effect, or another doubt; inactive means no such curve, though single readings can be large; an effect the other way counts as inactive or inconclusive.
SMILES,FUS yeast rescue,Abeta rescue,Mito fusion yeast,TDP43 rescue,aSyn yeast inh
COc1cc(OC)cc(-c2sc3ccc(OC)cc3c2C#CCCO)c1,?,-,-,-,-
COC(=O)N1CCCc2cc(S(=O)(=O)NCc3ccccc3)ccc21,-,-,.,-,18µM
O=[N+]([O-])c1cc(C=NN2CCN(Cc3ccccc3Cl)CC2)ccc1Cl,-,.,.,.,.
Cc1cc(Nc2cccc(C(F)(F)F)c2)nc2ccc(NC(=O)c3cncc(Br)c3)cc12,?,-,.,-,.
CC(C)(C)NC(=O)NC(=O)COc1ccc(Br)cc1Br,-,-,?,28.2µM,-
Cc1cc(OCCn2nc(C(=O)O)c3ccccc3c2=O)ccc1C(C)C,-,-,-,-,-
CC12CCC(C(=O)N(CSC(=S)N/N=C\c3ccccc3O)C1=O)C2(C)C (stereo unspecified),-,?,-,25µM,?
Fc1cc(Br)ccc1Nc1c2c(nc3nc(-c4cccs4)nn13)CCCC2,-,-,.,20µM,.
COc1ccc(NC(=O)CN(C)C(=O)CSc2ccc3c(c2)OCCO3)cc1,-,-,-,-,-
O=C(Nc1ccccc1)c1cc(C2CCCN(C(=O)OCc3ccccc3)C2)on1 (stereo unspecified),-,-,.,35µM,-
CCCN1C(=O)/C(=C/c2ccc(N3CCOCC3)cc2)NC1=S,-,-,-,-,-
Cc1ccc(N(C)S(=O)(=O)c2cccc(C(=O)Nc3nc4ccccc4[nH]3)c2)cc1,.,-,20µM,-,-
Cc1ccccc1C(=O)Nc1ccc(C(=O)OCc2cc(=O)n3c4c(sc3n2)CCCC4)cc1,?,-,.,-,.
CCCCC(=O)NNC(=S)NC(=O)c1cccc([N+](=O)[O-])c1,-,-,-,14µM,?
CCCN(Cc1nnc(-c2ccccc2Cl)o1)C(=O)COc1ccc(Cl)cc1,.,-,-,35µM,-
Cc1nc(C)c(-c2ccc(SCc3cccc(F)c3)nn2)s1,-,-,?,20µM,-
CC(=O)Nc1nc2c(s1)CCc1ccccc1-2,-,.,-,-,-
COc1cccc(Cc2nc3ccccc3nc2SCC(=O)N2CCCCC2C)c1 (stereo unspecified),?,-,.,35µM,.
O=c1c2ccccc2oc2ccc(C#CC3(O)CCCCC3)cc12,?,-,.,20µM,-
Cc1ccc(NC(=O)c2cnc(SCC(=O)N3CCCc4ccccc43)n(C)c2=O)cc1,-,-,.,-,.
CCCCN(CCCC)C1=C(C(=O)c2ccccc2)N(C)S(=O)(=O)c2ccccc21,-,-,.,-,15.8µM
Cc1nn2c(COc3ccc(NC(=O)C(C)C)cc3)nnc2c2ccccc12,-,-,-,-,-
CCOC(=O)c1c(C)c(-c2ccccc2)n(CC(=O)NC2CCCCCC2)c1C,-,-,.,-,.
Cc1ccc(Cc2c(-c3ccc(Cl)cc3)nc3ccc(Cl)cn23)cc1,-,-,.,35µM,-
Cc1occc1-c1nnc(SCC(=O)Nc2ccc3ncccc3c2)n1-c1ccccc1,-,.,.,.,.
SMILES,FUS yeast rescue,Abeta rescue,Mito fusion yeast,TDP43 rescue,aSyn yeast inh
CN=C1NN=C(c2cc(C)n(-c3c(C)n(C)n(-c4ccccc4)c3=O)c2C)CS1,?,-,31.6µM,-[0.397 µM],-
Oc1ccc(Br)cc1-c1nc2cnccn2c1NC1CCCC1,-,-,-,22.4µM,-
Cc1nc(NCc2ccc3c(c2)OCO3)c2oc3ccccc3c2n1,-,-,-,-,-
CC(=O)C1=CCC(c2ccc(Cl)cc2)N(S(=O)(=O)c2ccc(C)cc2)C1 (stereo unspecified),?,-,.,35µM!,?
CCCCOc1cccc(C(=O)NC(=S)Nc2cccnc2)c1,.,-,-,25µM,-
COc1cccc(C(=O)NCCSCc2ccccc2Cl)c1,?,-,-,?,-
C/C(C=NNC(=O)c1cc(-c2ccc(Cl)cc2)n[nH]1)=C\c1ccccc1,-,.,.,.,.
CN1CC=C(c2ccccc2)N(c2ccccc2)C1=O,-,.,.,.,.
CCOc1ccc(CNC(=O)CCCn2c(=O)c3cccn3c3ccc(F)cc32)cc1,-,-,.,-,.
CCCCCCCCOC(=O)c1cc([N+](=O)[O-])c(Sc2ncnc3nc[nH]c23)c([N+](=O)[O-])c1,.,-,.,13µM,-
CC(C)Cc1ccc(CN2C(C(C)C)C(=O)N(Cc3cn(CCC4OCCO4)nn3)CCS2(=O)=O)cc1 (stereo unspecified),?,-,.,11µM,-
O=C(/C=C/c1cccs1)NC(=S)NNC(=O)Cc1cccs1,-,?,-,11.2µM,?
O=C(CSc1ccc2nnc(-c3cccs3)n2n1)N1CCCC1,-,-,-,-,-
CN(C)c1ccc(NC(=O)NC2CCCCN(Cc3cccc(Cl)c3)C2=O)cc1 (stereo unspecified),-,.,.,.,.
O=C1CCCC2=C1C(c1ccc(Cl)cc1)N=C(Nc1nc3ccccc3o1)N2 (stereo unspecified),.,.,.,.,-
Cc1ccc(CNC(=O)CCc2nnc3n(C)c(=O)c4sccc4n23)cc1,-,-,.,-,.
CCCNC(=O)c1cnn2c(C(F)F)cc(-c3ccccc3)nc12,-,-,.,12.6µM,.
O=S1(=O)C=C(Sc2nc3cc(Cl)ccc3o2)c2ccccc21,-,-,-,12.6µM,-
COC(=O)C1(C)CN(S(=O)(=O)c2ccc(C)cc2)c2cc(OC)ccc2C1=O (stereo unspecified),.,-,14µM,-,-
Cc1ccc(CNC(=O)c2ccc(Cn3c(SCc4ccc(F)cc4)nc4cccnc43)cc2)o1,-,-,.,-,.
COCCNc1nc2c(c(=O)n(C)c(=O)n2C)n1Cc1c(F)cccc1Cl,-,-,.,-,.
COC(=O)[C@]12C[C@H](CC(=O)N3CCN(C(=O)c4ccco4)CC3)C(=O)N(Cc3cccc4ccccc34)C1=C[C@H](C1CCCC1)O[C@@H]2C,15.8µM,.,.,.,.
CCOc1ccccc1COC(=O)c1cccc(-n2cnnn2)c1,-,-,-,18µM,-
O=C(c1ccc([N+](=O)[O-])cc1)N1CCc2ccccc2C1,-,-,-,-[0.397 µM],-
O=C(Nc1cccc(F)c1)c1cccnc1NCCc1ccccc1,-,-,?,-,-
CCNc1ccc(Br)cc(C(=O)/C=C/c2ccc(Cl)cc2)c1=O,-,-,13µM,-,-
COc1ccc(NC(=O)/C(Cl)=C(/Cl)S(=O)Cc2ccccc2)cn1 (stereo unspecified),.,-,-,3.5µM,-
